Results reported in PubChem BioAssay (Tox21).
Records with an inconclusive call do not appear. Activity calls are given as the source filed them. Unless noted, calls come from the whole dose curve.

Columns and labels:
[1] = qHTS assay to identify small molecule agonists of the peroxisome proliferator-activated receptor delta (PPARd) signaling pathway - cell viability counter screen (AID 743211; active = well fitted curve in the direction sought with a large enough effect in the repeat runs; an effect the other way counts as inactive or inconclusive; note: nearly all actives have a fitted effect of over 55% in size)
Method in brief: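 Multiplexed format: after the 2 h room-temperature LiveBLAzer B/G FRET step, CellTiter-Glo was added to the same wells. Luminescence after 30 min gave cell viability; compound exposure was 17 h at 37C.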

[2] = molecular target: Peroxisome proliferator-activated receptor delta (Homo sapiens) (UniProt Q03181); assay: qHTS assay to identify small molecule agonists of the peroxisome proliferator-activated receptor delta (PPARd) signaling pathway (AID 743212)
Method in brief: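 GeneBLAzer UAS-bla HEK293H cells carrying a PPARδ construct were exposed to compounds at 37 °C. Beta-lactamase activity was read by FRET fluorescence after 2 h at room temperature with LiveBLAzer B/G substrate.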

[3] = qHTS assay to identify small molecule antagonists of the peroxisome proliferator-activated receptor delta (PPARd) signaling pathway - cell viability counter screen (AID 743213; active = well fitted curve in the direction sought with a large enough effect in the repeat runs; an effect the other way counts as inactive or inconclusive; note: nearly all actives have a fitted effect of over 50% in size)
Method in brief: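 PPARd-bla HEK293H cells (3000/well) got compound plus 300 nM L165041 agonist for 17 h at 37 C. Viability in the same wells came from CellTiter-Glo luminescence after 30 min at room temperature.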

[4] = molecular target: Peroxisome proliferator-activated receptor delta (Homo sapiens) (UniProt Q03181); assay: qHTS assay to identify small molecule antagonists of the peroxisome proliferator-activated receptor delta (PPARd) signaling pathway (AID 743215; active = well fitted inhibition curve with a large enough effect in the signal ratio in the repeat runs, not every such curve was filed as active; the % refers to the signal ratio;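 note: cells stimulated with agonist L165041 at 300 nM final during compound exposure; series mostly up to about 62 µM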)
Method in brief: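 PPARd UAS-bla HEK293H cells were pre-incubated 5 h at 37 C, then given test compounds in DMSO plus agonist L165041 (300 nM final). After 17 h at 37 C, beta-lactamase FRET substrate was added; fluorescence read after 2 h at room temperature.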

[5] = qHTS assay to identify small molecule agonists of the farnesoid-X-receptor (FXR) signaling pathway - cell viability counter screen (AID 743218; active = well fitted curve in the direction sought with a large enough effect in the repeat runs; an effect the other way counts as inactive or inconclusive; note: nearly all actives have a fitted effect of over 45% in size)
Method in brief: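 FXR-UAS-bla HEK 293T cells, plated 5 h at 37 C, were exposed to compounds for 16 h at 37 C. CellTiter-Glo was then added to the same wells as the bla readout; luminescence read after 30 min at room temperature.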

[6] = qHTS assay to identify small molecule antagonists of the farnesoid-X-receptor (FXR) signaling pathway - cell viability counter screen (AID 743221; active = well fitted cell-killing curve with a large enough effect in the repeat runs, not every such curve was filed as active; note: nearly all actives have a fitted effect of over 50% in size)
Method in brief: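 CellTiter-Glo, 30 min RT, luminescence; same wells as the LiveBLAzer FRET read. Cells: FXR-UAS-bla HEK 293T. Treatment: compound with chenodeoxycholic acid 50 uM final, 16 h at 37 C.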

[7] = molecular target: Vitamin D3 receptor (Homo sapiens) (UniProt P11473); assay: qHTS assay to identify small molecule agonists of the vitamin D receptor (VDR) signaling pathway (AID 743222)
Method in brief: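 VDR-bla cells were plated 4 h at 37C/5% CO2, then exposed to compounds in DMSO for 16 h. After LiveBLAzer B/G FRET substrate addition and 2 h at room temperature, beta-lactamase reporter fluorescence was read.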

[8] = molecular target: Vitamin D3 receptor (Homo sapiens) (UniProt P11473); assay: qHTS assay to identify small molecule antagonists of the vitamin D receptor (VDR) signaling pathway (AID 743223; active = well fitted inhibition curve with a large enough effect in the signal ratio in the repeat runs, not every such curve was filed as active; the % refers to the signal ratio)
Method in brief: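 After VDR-bla cells are plated and left 4 h at 37C, DMSO-dissolved compounds and 3 nM (final) calcitriol agonist are added. Incubation continues 16 h at 37C; FRET beta-lactamase substrate then develops 2 h at room temperature.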

[9] = qHTS assay to identify small molecule agonists of the vitamin D receptor (VDR) signaling pathway - cell viability counter screen (AID 743224; active = well fitted curve in the direction sought with a large enough effect in the repeat runs; an effect the other way counts as inactive or inconclusive; note: series mostly up to about 63 µM; nearly all actives have a fitted effect of over 50% in size)
Method in brief: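 VDR-bla cells were preincubated 4 h at 37C/5% CO2, then exposed to compounds for 16 h. After the 2 h room-temperature bla FRET read, CellTiter-Glo was added to the same wells and luminescence read after 30 min.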

[10] = qHTS assay to identify small molecule antagonists of the vitamin D receptor (VDR) signaling pathway - cell viability counter screen (AID 743225; active = well fitted curve in the direction sought with a large enough effect in the repeat runs; an effect the other way counts as inactive or inconclusive; note: nearly all actives have a fitted effect of over 50% in size)
Method in brief: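 Cytotoxicity toward the VDR-bla HEK 293T line was scored by ATP-based CellTiter-Glo luminescence, read in the wells already used for the beta-lactamase readout after 16 h compound treatment under 3 nM 1-alpha,25-dihydroxyvitamin D3 stimulation.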

[11] = qHTS assay to identify small molecule agonists of the NFkB signaling pathway (AID 1159509; active = well fitted curve in the direction sought with a large enough effect in the signal ratio in the repeat runs, not every such curve was filed as active; the % refers to the signal ratio; note: series mostly up to about 61 µM)
Method in brief: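 ME-180 NFkB-bla, 2,000 cells/well, overnight plating; cpd pinned in DMSO, 5 h 37 C; B/G FRET substrate 1.5 h RT; ex 405, em 460/530 nm.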

[12] = qHTS assay to identify small molecule agonists of the NFkB signaling pathway - cell viability counter screen (AID 1159515); note: series mostly up to about 61 µM; nearly all actives have a fitted effect of over 55% in size
Method in brief: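 NFkB-bla ME-180 cells, 2,000/well, were plated overnight at 37 C, 5% CO2, then exposed to compounds in DMSO for 5 hr. After the bla FRET read, CellTiter-Glo was added to the same wells; luminescence was read after 30 min at room temperature.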

[13] = qHTS assay to identify small molecule agonists of the endoplasmic reticulum stress response signaling pathway (AID 1159516; active = well fitted activation curve with a large enough effect in the signal ratio in the repeat runs, not every such curve was filed as active; the % refers to the signal ratio)
Method in brief: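 CellSensor ESRE-bla HeLa cells, carrying a beta-lactamase reporter driven by the ER stress response element, were plated overnight and exposed to compounds for 5 hr at 37 C. Reporter activity was read as FRET substrate fluorescence after 2 hr at room temperature.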

[14] = qHTS assay to identify small molecule agonists of the endoplasmic reticulum stress response signaling pathway - cell viability counter screen (AID 1159517)
Method in brief: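 ESRE-bla HeLa cells, 1,500 per well, seeded overnight then treated with compounds for 5 hr at 37 C. After the beta-lactamase read, viability in the same wells is measured by CellTiter-Glo luminescence after 30 min at room temperature.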

[15] = qHTS assay to identify small molecule antagonists of the retinoid-related orphan receptor gamma (ROR-gamma) signaling pathway - cell viability counter screen (AID 1159520; active = well fitted curve in the direction sought with a large enough effect in the repeat runs; an effect the other way counts as inactive or inconclusive; note: nearly all actives have a fitted effect of over 50% in size)
Method in brief: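 Tet-on ROR gamma CHO cells were given compounds for 2 hr, then doxycycline hyclate at 1 uM final, and incubated 16 hr at 37 C. Viability was measured as ATP content by CellTiter-Glo luminescence.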

[16] = qHTS assay to identify small molecule agonists of the AP-1 signaling pathway - cell viability counter screen (AID 1159525); note: nearly all actives have a fitted effect of over 55% in size
Method in brief: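 AP-1-bla ME-180 cells in Opti-MEM with 0.5% dialyzed FBS, compound exposure 5 h at 37 C in 15-point titration. Viability read in the same wells as ATP content by CellTiter-Glo luminescence, normalised to tetra-n-octylammonium bromide and DMSO controls.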

[17] = qHTS assay to identify small molecule agonists of the AP-1 signaling pathway (AID 1159526)
[18] = molecular target: Bile acid receptor (Homo sapiens) (UniProt Q96RI1); assay: qHTS assay to identify small molecule antagonists of the farnesoid-X-receptor (FXR) signaling pathway (AID 743217; active = well fitted inhibition curve with a large enough effect in the signal ratio in the repeat runs, not every such curve was filed as active; the % refers to the signal ratio)
Method in brief: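 FXR-UAS-bla HEK 293T cells pre-incubated 5 h at 37 °C, then exposed to compounds with chenodeoxycholic acid (50 uM final) for 16 h at 37 °C. Beta-lactamase reporter read by LiveBLAzer B/G FRET substrate fluorescence after 2 h at room temperature.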

[19] = molecular target: Bile acid receptor (Homo sapiens) (UniProt Q96RI1); assay: qHTS assay to identify small molecule agonists of the farnesoid-X-receptor (FXR) signaling pathway (AID 743220; active = well fitted activation curve with a large enough effect in the signal ratio in the repeat runs, not every such curve was filed as active; the % refers to the signal ratio)
Method in brief: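 Beta-lactamase reporter under UAS control in GeneBLAzer FXR HEK 293T cells (5000/well) measured with LiveBLAzer FRET substrate after 2 h at room temperature. Compound exposure lasted 16 h at 37C.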

Measured: Potency

Chain of Bile acid receptor (Homo sapiens) (Q96RI1 whole entry, looked up): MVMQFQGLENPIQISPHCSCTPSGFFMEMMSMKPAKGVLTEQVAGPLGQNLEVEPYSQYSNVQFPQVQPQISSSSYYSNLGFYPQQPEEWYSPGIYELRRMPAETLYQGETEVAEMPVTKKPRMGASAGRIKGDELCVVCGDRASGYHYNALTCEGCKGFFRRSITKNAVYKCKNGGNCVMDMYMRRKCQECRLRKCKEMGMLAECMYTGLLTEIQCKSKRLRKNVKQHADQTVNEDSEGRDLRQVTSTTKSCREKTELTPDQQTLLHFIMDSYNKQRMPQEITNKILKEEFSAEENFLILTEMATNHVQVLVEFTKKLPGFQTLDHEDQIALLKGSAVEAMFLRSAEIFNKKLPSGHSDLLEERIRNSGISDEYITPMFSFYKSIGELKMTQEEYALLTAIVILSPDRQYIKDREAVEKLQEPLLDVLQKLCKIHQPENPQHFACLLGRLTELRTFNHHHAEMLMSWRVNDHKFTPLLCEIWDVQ
Chain of Peroxisome proliferator-activated receptor delta (Homo sapiens) (Q03181 whole entry, looked up): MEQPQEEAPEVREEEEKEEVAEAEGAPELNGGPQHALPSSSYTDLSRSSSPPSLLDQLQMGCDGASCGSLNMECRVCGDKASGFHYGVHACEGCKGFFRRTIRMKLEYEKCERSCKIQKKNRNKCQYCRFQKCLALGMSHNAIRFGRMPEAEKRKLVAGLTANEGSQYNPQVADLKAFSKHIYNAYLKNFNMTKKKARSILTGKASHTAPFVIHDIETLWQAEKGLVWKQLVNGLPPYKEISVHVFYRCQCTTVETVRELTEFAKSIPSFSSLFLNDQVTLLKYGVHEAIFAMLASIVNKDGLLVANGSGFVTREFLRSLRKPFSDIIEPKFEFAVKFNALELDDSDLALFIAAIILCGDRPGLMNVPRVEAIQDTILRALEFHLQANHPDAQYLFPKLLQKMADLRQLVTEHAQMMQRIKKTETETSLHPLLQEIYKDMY
Chain of Vitamin D3 receptor (Homo sapiens) (P11473 whole entry, looked up): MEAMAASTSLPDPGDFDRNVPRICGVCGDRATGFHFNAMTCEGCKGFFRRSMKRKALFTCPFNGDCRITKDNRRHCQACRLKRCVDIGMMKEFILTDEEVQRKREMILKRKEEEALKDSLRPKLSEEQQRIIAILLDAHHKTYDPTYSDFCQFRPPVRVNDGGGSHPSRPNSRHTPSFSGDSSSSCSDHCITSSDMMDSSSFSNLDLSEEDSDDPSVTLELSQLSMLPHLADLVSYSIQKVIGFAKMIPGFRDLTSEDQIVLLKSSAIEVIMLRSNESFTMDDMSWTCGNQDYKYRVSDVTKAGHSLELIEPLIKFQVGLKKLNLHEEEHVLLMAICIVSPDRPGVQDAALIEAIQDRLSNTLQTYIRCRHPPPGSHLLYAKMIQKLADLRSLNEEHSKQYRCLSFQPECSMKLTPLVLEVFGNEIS

COC(OC)(C(=O)c1ccccc1)c1ccccc1
not listed: [18] | [19]
inactive: all other assays above

CCC(C)=O
not listed: [19]
inactive: all other assays above

CCCOC(=O)c1ccc(N)cc1
not listed: [18] | [19]
inactive: all other assays above

CC(Cl)C(Cl)Cl (configuration not stated)
not listed: [10] | [18] | [19]
inactive: all other assays above

Nc1nccs1
not listed: [10] | [18] | [19]
inactive: all other assays above

CCC(Cc1ccccc1)(C(=O)c1ccc(N2CCOCC2)cc1)N(C)C (configuration not stated)
not listed: [3] | [5] | [8] | [9] | [10] | [18]
inactive: all other assays above

CC(=O)CC(c1ccc([N+](=O)[O-])cc1)c1c(O)c2ccccc2oc1=O (configuration not stated)
not listed: [8] | [10] | [18] | [19]
inactive: all other assays above

CCCCC(CC)COC(=O)COc1ccc(Cl)cc1C (configuration not stated)
not listed: [4] | [18]
inactive: all other assays above

O=C(O)c1ccccc1NCCc1ccccc1
not listed: [5] | [7] | [18] | [19]
inactive: all other assays above

CC(=O)Nc1ccc(N)cc1
not listed: [8] | [10]
inactive: all other assays above

O=[N+]([O-])c1cccc(S(=O)(=O)NCCNS(=O)(=O)c2cccc([N+](=O)[O-])c2)c1
not listed: [3] | [4]
inactive: all other assays above

CN1Cc2cc(C(=O)N3CCC(C4CCNCC4)CC3)ccc2N[C@@H](CC(=O)O)C1=O
not listed: [7] | [8] | [18] | [19]
inactive: all other assays above

Nc1ccc(S(=O)(=O)O)c(N)c1
not listed: [10] | [18] | [19]
inactive: all other assays above

NC(=O)Nc1ccc(Cl)cc1
not listed: [4] | [18] | [19]
inactive: all other assays above

C/C=C/C=C/CCCCCCCO
not listed: [3] | [4] | [7] | [8]
inactive: all other assays above

C=CC(C)(O)CCCC(C)CCCC(C)CCCC(C)C (configuration not stated)
not listed: [18] | [19]
inactive: all other assays above
